# Measured values reported in the supplement of paper PMC5662767.
# Tested on: Drosophila S2 cl14 SmoIP sensor cells
# Experiment: normalized SmoIP GFP fluorescence (untreated unstimulated = 0%, untreated Hh-stimulated = 100%); higher = more Smo activation sensor fluorescence
# Conditions: compound concentration: 2 uM, 24 h
# [1] = stimulation: Hh conditioned medium (+Hh)
# [2] = stimulation: mock conditioned medium (-Hh)
# 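Note: flow cytometry read-out as median GFP intensity of gated cells, compounds added 30 min before Hh-conditioned or mock medium, mock-treated cells serving as unstimulated baseline.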
compound,measurement,setting,value
CN1CCC(c2c[nH]c3ccc(O)cc23)CC1,normalized SmoIP GFP fluorescence,[1],111%
same,normalized SmoIP GFP fluorescence,[2],-2.82%
N#CC(C#N)=Cc1ccc(O)c(O)c1 [ag-18-tyrphostin-23],normalized SmoIP GFP fluorescence,[1],147%
same,normalized SmoIP GFP fluorescence,[2],-12%
Cc1cccc(C)c1NC(=O)CN1CCCC1=O [Nefiracetam(Translon)],normalized SmoIP GFP fluorescence,[1],138%
same,normalized SmoIP GFP fluorescence,[2],-10.8%
CCCN1C[C@H](CSC)C[C@@H]2c3cccc4[nH]cc(c34)C[C@H]21 [Pergolide-mesylate],normalized SmoIP GFP fluorescence,[1],119%
same,normalized SmoIP GFP fluorescence,[2],-0.889%
C[C@](O)(COc1ccc(C#N)cc1)C(=O)Nc1ccc(C#N)c(C(F)(F)F)c1 [Ostarine],normalized SmoIP GFP fluorescence,[1],119%
same,normalized SmoIP GFP fluorescence,[2],2.97%
C=CC[C@]1(O)CC[C@H]2[C@@H]3CCC4=CC(=O)CCC4=C3C=C[C@@]21C [altrenogest],normalized SmoIP GFP fluorescence,[1],109%
same,normalized SmoIP GFP fluorescence,[2],-1.23%
Cc1ccccc1-n1c(Cn2ncc3c(N)ncnc32)nc2cccc(C)c2c1=O,normalized SmoIP GFP fluorescence,[1],115%
same,normalized SmoIP GFP fluorescence,[2],-6.79%
C[C@]12CC[C@H](O)CC1=CC[C@@H]1[C@@H]2CC[C@]2(C)C(=O)CC[C@@H]12 [Dehydroepiandrosterone(DHEA)],normalized SmoIP GFP fluorescence,[1],134%
same,normalized SmoIP GFP fluorescence,[2],-12.4%
